The values that follow come from PubChem BioAssay AID2099 (Broad Institute, 2009).

By inhibition is commonly meant the change of the read-out against control, counted positive when it falls.

The campaign covered roughly 330,000 compounds. About 230 (0.07%) were called active. Many of the other results were omitted from the sample, so actives are more common in it than they were. A number with no mark means an inactive call.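 Rule for the calls: active = more than half of a compound's replicate wells show inhibition beyond 50%, single wells judged on their own value; inconclusive = some, but no more than half, of replicates pass 50% inhibition; inactive = no replicate passes 50% inhibition.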

The target of the experiment is Lysine-specific demethylase 4C (Homo sapiens) (UniProt Q9H3R0). Nature of the experiment: JMJD2C H3K9me3 demethylation blockers – biochemical, fluorescence, DELFIA europium, primary screen (AID 2099).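 Note: signal counts dimethyl H3K9 product captured on neutravidin plate; 0% = median of DMSO wells and 100% = 0.3 times that DMSO median.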 The settings on record: GST-JMJD2C(1-420) H3K9me3 demethylation, at 2.35 µM, stronger effect = higher value.
Chain of Lysine-specific demethylase 4C (Homo sapiens) (Q9H3R0 1-420 limits assumed): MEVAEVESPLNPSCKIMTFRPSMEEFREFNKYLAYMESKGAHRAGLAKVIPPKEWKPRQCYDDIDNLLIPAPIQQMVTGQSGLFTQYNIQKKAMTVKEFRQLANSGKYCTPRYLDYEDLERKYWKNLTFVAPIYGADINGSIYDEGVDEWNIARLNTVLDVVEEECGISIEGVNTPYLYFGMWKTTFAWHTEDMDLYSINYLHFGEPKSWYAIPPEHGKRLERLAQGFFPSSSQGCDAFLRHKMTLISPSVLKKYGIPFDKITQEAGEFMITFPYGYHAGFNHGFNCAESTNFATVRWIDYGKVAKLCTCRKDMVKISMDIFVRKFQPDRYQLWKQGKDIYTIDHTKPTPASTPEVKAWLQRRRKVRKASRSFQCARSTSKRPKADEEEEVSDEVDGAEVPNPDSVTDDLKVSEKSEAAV
Consider `O=C1N=c2ccccc2=C/C1=C\c1c(O)[nH]c(=S)[nH]c1=O`, for which the inhibition is 0.999%.

Turning to `Cc1ccc2c(c1)=C/C(=C\c1c(O)[nH]c(=O)[nH]c1=O)C(=O)N=2`, the inhibition is 68.2% (active).

In the case of `NCC(O)c1ccc(O)cc1` (stereo not given), the inhibition was 4.95%.

Turning to `O=c1[nH]c(O)c(C=Nc2cc(F)cc(F)c2)c(=O)[nH]1`, the inhibition was 8.75%.

Consider `COc1ccc(CN2CCN(c3ccccc3F)CC2)c(OC)c1`, for which the inhibition is 2.07%.
